Experimental data as given in PubChem BioAssay (NCATS).
Values joined by “and” are separate entries in the source; they are usually repeats but may differ in a detail not shown here. Equal values may be shown once. Inconclusive results are not listed. The source holds several records for some structures; these can differ, active in one and inactive in another. Active and inactive are the calls of the source. Calls come from the whole dose curve; as a rule, active = well fitted curve in the direction sought with a large enough effect; inconclusive = small, poorly fitted or top-dose-only effect, or another doubt; inactive = no such curve, though single readings can be large; an effect the other way counts as inactive or inconclusive. *1 amine or outer side, *2 acyl side, *3 side chain or, on linkers, in order; H or OH if unused. Where a SMILES comes first, the peptide text is derived from it. Bridges are numbered along the chain shown (N, C = ends). [ ]: non-standard residue; d: D form. The star is where a group is joined. ξ: configuration not given here. ξhTyr(3S-OH,4S-OH,3'-OSO3H) = NC(C(=O)O)[C@H](O)[C@@H](O)c1ccc(O)c(OS(=O)(=O)O)c1; Orn(4R-OH,5R-OH) = O=C([C@H](C[C@@H](O)[C@@H](O)N[*:3])N[*:1])[*:2]; X2 = CCCCCOc1ccc(-c2cc(-c3ccc(C(=O)*)cc3)no2)cc1; X3 = C[C@H]1CN([*:1])C(C(=O)[*:2])[C@H]1O; ξGln(3R-OH) = NC(=O)C[C@@H](O)C(N)C(=O)O; ξPro(4R-OH) = O=C(O)C1C[C@@H](O)CN1; ξThr(3R) = C[C@@H](O)C(N)C(=O)O

Key:
[1] = molecular target: Glutathione peroxidase 1 (Homo sapiens) (UniProt P07203); assay: Primary qHTS Assay for Inhibitors of Recombinant Selenoprotein Glutathione Peroxidase 1 (GPX1) (AID 1845191); conditions: recombinant GPX1, GR-coupled NADPH fluorescence, 15 min; series mostly up to 27.7 µM; note: nearly all actives have a fitted effect of over 65% in size; for activity, negative = inhibition: % is set by controls: 0 for no effect and ±100 for the full control effect
Sequence of Glutathione peroxidase 1 (Homo sapiens) (P07203 whole entry, looked up): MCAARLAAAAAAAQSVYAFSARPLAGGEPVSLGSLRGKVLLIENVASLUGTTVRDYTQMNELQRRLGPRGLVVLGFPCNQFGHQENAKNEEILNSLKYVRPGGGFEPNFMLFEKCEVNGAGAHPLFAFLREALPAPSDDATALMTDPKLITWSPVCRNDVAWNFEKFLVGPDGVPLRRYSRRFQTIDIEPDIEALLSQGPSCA
Method in brief: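 GR-coupled readout: NADPH consumption tracked by fluorescence, ex 340/em 450 nm, at t=0 and after 15 min at RT. Final mix 10 nM GPX1, 1 mM GSH, 0.5 mM CHP, 0.5 mM NADPH, 100 nM GR, 0.01% BSA, following 30 min enzyme–compound preincubation.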

[2] = molecular target: Phospholipid hydroperoxide glutathione peroxidase GPX4 (Homo sapiens) (UniProt P36969); assay: Primary qHTS Assay for Inhibitors of Recombinant Selenoprotein Glutathione Peroxidase 4 (GPX4) (AID 1845192); conditions: recombinant GPX4, GR-coupled NADPH fluorescence, 15 min; series mostly up to 27.8 µM; note: nearly all actives have a fitted effect of over 65% in size; note: potency is the fitted concentration of half-maximal effect; for activity change, negative = inhibition: % is set by controls: 0 for no effect and ±100 for the full control effect
Sequence of Phospholipid hydroperoxide glutathione peroxidase GPX4 (Homo sapiens) (P36969 whole entry, looked up): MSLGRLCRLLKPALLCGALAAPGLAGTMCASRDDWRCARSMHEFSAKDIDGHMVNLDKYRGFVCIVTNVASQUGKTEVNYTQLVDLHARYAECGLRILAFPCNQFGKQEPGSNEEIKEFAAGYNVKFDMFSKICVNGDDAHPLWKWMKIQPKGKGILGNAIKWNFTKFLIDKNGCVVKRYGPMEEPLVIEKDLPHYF
Method in brief: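 Steps: GPX4 plus compound, 30 min RT; add GR/GSH/NADPH master mix; start with cumene hydroperoxide; read 340/450 nm fluorescence at 0 and 15 min. Finals were 200 nM GPX4, 1 mM GSH, 0.5 mM CHP, 0.5 mM NADPH, 100 nM GR.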

[3] = molecular target: Luciferin 4-monooxygenase (Photinus pyralis) (UniProt P08659); assay: Primary firefly luciferase (FLuc) qHTS assay for identification of artifact compounds. (AID 1845220); conditions: purified firefly luciferase, luminescence, 5 min; series mostly up to 54.1 µM; note: nearly all actives have a fitted effect of over 60% in size;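 for activity change, negative = inhibition: plate controls were DMSO vehicle for no effect and no enzyme for full effect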
Method in brief: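 Titrated compounds were incubated 15 min at RT, protected from light, with luciferin and ATP at 10 uM; reaction started with 10 nM FLuc, luminescence imaged at 5 min, and concentration-response fitted by Hill equation.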

[4] = system: Nanoluciferase (engineered Oplophorus gracilirostris luciferase); assay: Primary Nanoluciferase (NLuc) qHTS assay for identification of artifact compounds. (AID 1845222); conditions: NLuc-conditioned medium, Nano-Glo luminescence, 5 min; series mostly up to 54.1 µM;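 note: NLuc secreted into diluted conditioned medium of S16 cells; 0% = DMSO and -100% = no enzyme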
Method in brief: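 qHTS format, against NLuc in S16 cell-conditioned medium. Nano-Glo substrate 1:100 was added after 15 min at room temperature. Luminescence was taken after a further 5 min.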

[5] = Primary fluorescence-based thiol-reactive (MSTI) qHTS assay for identification of artifact compounds. (AID 1845221); conditions: MSTI thiol-reactivity probe, 1 h; series mostly up to 53.8 µM;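 note: thiol-reactive compounds lower the probe fluorescence signal; nearly all actives have a fitted effect of over 65% in size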
Method in brief: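 First, 4 uM MSTI in 2% DMSO/PBS pH 7.4 was dispensed; next, compounds were added; then plates sat 1 h at room temperature without light. Finally, emission at 598 nm was recorded.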

C/C=C(\C)C(=O)OC[C@H]1O[C@@H](O[C@H]2[C@@H](O[C@H]3O[C@H](COC(=O)/C(C)=C/C)[C@@H](O)[C@H](O)[C@H]3O[C@@H]3O[C@H](CO)[C@@H](O)[C@H](OC(=O)/C(C)=C/C)[C@H]3O)O[C@H](COC(=O)/C(C)=C/C)[C@@H](O)[C@@H]2O)[C@H](O)[C@@H](O)[C@@H]1O
inactive: Potency [1] | Potency [2] | activity change, negative = inhibition [3] 2.77% [at 11.6 µM] | activity, negative = inhibition [4] -1.03% [at 11.6 µM]

C=CCc1ccc(O[C@@H]2O[C@H](CO)[C@@H](O)[C@H](O)[C@H]2O)c(O[C@@H]2O[C@H](CO)[C@@H](O)[C@H](O)[C@H]2O)c1
inactive: Potency [1] | Potency [2] | Potency [3] | Potency [4]

C=C(C(=O)O)C1CC(OC(=O)CC(C)CC)C2(C)CCCC(=C)C2C1 (stereo unspecified)
inactive: Potency [1] | Potency [2] | Potency [3] | Potency [4]

CC1CC(=O)[C@]2(O)C(C(=O)OCCc3ccc(O)cc3)=CO[C@@H](O[C@@H]3O[C@H](CO)[C@@H](O)[C@H](O)[C@H]3O)[C@H]12 (stereo partly specified)
inactive: Potency [1] | Potency [2] | Potency [3] | Potency [4]

CC(=O)OC/C(=C/C(=O)O)CC[C@@H]1C(CO)=CC[C@@H]2C(C)(C)CCC[C@@]12C
inactive: Potency [1] | Potency [2] | Potency [3] | Potency [4]

CC[C@@H]1[C@H]2CCCCN3C(=O)C[C@H]([C@@H]4[C@H]1OC(=O)[C@H]4C)[C@@H]23
inactive: Potency [1] | Potency [2] | Potency [3] | Potency [4]

C=C1C2CCC3CC2(CC(O)C2(O)C1CC(OC1OC(CO)C(O)C(O)C1O)C2(C)C)CC3(C)O (stereo unspecified)
inactive: Potency [1] | Potency [2] | Potency [3] | Potency [4]

CC1OC(OC2C(OC3C(O[C@H]4CC[C@@]5(C)C(CC[C@]6(C)C5C(=O)CC5=C7CC(C)(C)CC(O)[C@]7(C)CC[C@]56C)C4(C)C)OC(C(=O)O)C(O)C3O)OCC(O)C2O)C(O)C(O)C1O (stereo partly specified)
inactive: Potency [1] | Potency [2] | activity change, negative = inhibition [3] 0.49% [at 11.6 µM] | activity, negative = inhibition [4] -10.9% [at 11.6 µM]

COC(=O)[C@H](Cc1ccc([N+](=O)[O-])cc1)NC(=O)c1cccc2ccccc12
inactive: Potency [1] | Potency [2] | Potency [3] | Potency [4]

COc1cc(C(O)C2COC(c3ccc(OC4OC(CO)C(O)C(O)C4O)c(OC)c3)C2CO)ccc1O (stereo unspecified)
inactive: Potency [1] | Potency [2] | Potency [3] | Potency [4]

C=C[C@H]1[C@H](O[C@@H]2O[C@H](CO)[C@@H](O)[C@H](O)[C@H]2O)OC=C(C(=O)OC)[C@H]1CC=O
inactive: Potency [1] | Potency [2] | Potency [3] | Potency [4]

CC1C(=O)OCC2=CC[N+]3([O-])CCC(OC(=O)C(C)(O)C1(C)O)C23 (stereo unspecified)
inactive: Potency [1] | Potency [2] | Potency [3] | Potency [4]

C[C@H]1[C@@H](O)[C@H](O)C2[C@]3(C)C([C@@H](O)[C@H]4OC(=O)[C@@H]1[C@@]24C)[C@](C)(O)C=C[C@H]3O[C@@H]1O[C@H](CO)[C@@H](O)[C@H](O)[C@H]1O (stereo partly specified)
inactive: Potency [1] | Potency [2] | Potency [3] | Potency [4]

C=CCC/C=C/C#CCCCCCCCC[C@H]1C(=O)O[C@H](C)[C@@H]1O
inactive: Potency [1] | Potency [2] | Potency [3] | Potency [4]

N#Cc1cc(-c2n[nH]c(-c3ccncc3)n2)ccn1
inactive: Potency [1] | Potency [2] | Potency [3] | Potency [5] | Potency [4]

CCCCCOc1ccc(-c2cc(-c3ccc(C(=O)N[C@H]4C[C@@H](O)[C@@H](O)NC(=O)C5[C@@H](O)[C@@H](C)CN5C(=O)C([C@H](O)CC(N)=O)NC(=O)C([C@H](O)[C@@H](O)c5ccc(O)c(OS(=O)(=O)O)c5)NC(=O)C5C[C@@H](O)CN5C(=O)C([C@@H](C)O)NC4=O)cc3)no2)cc1 (stereo partly drawn) (X2-[Orn(4R-OH,5R-OH)][ξThr(3R)][ξPro(4R-OH)][ξhTyr(3S-OH,4S-OH,3'-OSO3H)][ξGln(3R-OH)][X3]; lactam 1-C)
inactive: Potency [1] | Potency [3] | Potency [4]
inactive and 2 µM (active): Potency [2]

CC1=C2C[C@@]3(C)[C@@H](CCC[C@@H]3C)C[C@@]2(O)OC1=O
inactive: Potency [1] | Potency [2] | Potency [3] | Potency [4]

O=C(O)Cc1cn([C@@H]2O[C@H](CO)[C@@H](O)[C@H](O)[C@H]2O[C@@H]2O[C@H](CO)[C@@H](O)[C@H](O)[C@H]2O)c2ccccc12
inactive: Potency [1] | Potency [2] | Potency [3] | Potency [4]

CCN(CCN(C)C)C(=O)CNCc1cc(C(N)=O)ccn1
inactive: Potency [1] | Potency [2] | Potency [3] | Potency [4]

CC1=C2CC(=O)C(C)CC/C=C(\C)CC2OC1=O (stereo unspecified)
inactive: Potency [1] | Potency [2] | Potency [3] | Potency [4]

CC(O)/C=C/C1(O)C(C)C(O)C(O[C@@H]2O[C@H](CO)[C@@H](O)[C@H](O)[C@H]2O)CC1(C)C (stereo partly specified)
inactive: Potency [1] | Potency [2] | Potency [3] | Potency [4]

Cc1occc1C(=O)n1ccnc1
inactive: Potency [1] | Potency [2] | Potency [3] | Potency [4]

CNc1nc(C)nc(N[C@H]2CCC[C@@H](C(=O)NCc3ccc(C#N)cc3C(F)(F)F)C2)n1
inactive: Potency [1] | Potency [2] | Potency [3] | Potency [4]

CC(C)C1NC(=O)C2CCCN2C1=O (stereo unspecified)
inactive: Potency [1] | Potency [2] | Potency [3] | Potency [4]

COc1cc(C(CO)C(OC2OC(CO)C(O)C(O)C2O)c2ccc(O)c(OC)c2)ccc1O (stereo unspecified)
inactive: Potency [1] | Potency [2] | Potency [3] | Potency [4]
